# Test results published in the supplement of paper PMC11417369.
# ± gives the standard deviation of the averaged measurements. In all, about 25,000 sequences were measured (“ln(normalized median fluorescence intensity)”: median about 7.9, highest 2% from about 11 on). Many of the other results were omitted from the sample, so the highest values are more common in it than they were.
# Tested on: PfAP2-I AP2 domain 3 (GST-tagged)
# Assay: gcPBM binding intensity (ln(normalized median fluorescence intensity)); higher = stronger DNA binding
# Summary of the method: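 The binding buffer was 1× PBS containing 1% milk, 0.2 mg/ml BSA, 0.5% salmon testes DNA and 0.03% Triton X-100. In it, GST-tagged P. falciparum DNA-binding domains expressed in E. coli were applied for 1 h to an Agilent 4 × 180k array of primer-extended double-stranded 36-bp intergenic genomic probes plus negative controls. Binding intensity, read with Alexa488 anti-GST antibody and a 488 nm scan, is the highest Masliner-normalised natural-log median intensity across replicate spots of either probe orientation.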
row,Sequence,gcPBM binding intensity (ln)
1,TATATATATATTTTTTGTACATATTATATAATATAC [XGTACX_site5187],9.025 ± 0.064
2,TATATTTCAGGGGGGAGTACAAATTTTTTTATATAA [XGTACX_site1600],11 ± 0.52
3,TATTCAATACTTAATGCACACAATAAAAAAAATATG [CACACA_site2467],10.9 ± 0.71
4,GAAATTTGTTATTGCACACAAATTTTTCTTTTTTTA [CACACA_site2339],10.14 ± 0.028
5,ACACGTTTATATAAAAAATTAAAATTTTTCTTATTT [CACACA_negctrl_site1523],7.95 ± 0.32
6,AAATACTGATTTGGTTGTACATGTGCACTATATAAC [XGTACX_site3795],11.3 ± 0.56
7,ATTTATATTAAAAGTGTGCACTTTTTTTTTTTTTTT,9.77 ± 0.085
8,TTCTTCTGTTTTATTACACACCATTTTGTGGATACA [CACACA_site5181],8.38 ± 0.71
9,TTTTGTTATAAATAATGTACATATTTATTTAAAATT [XGTACX_site6610],7.69 ± 0.38
10,AAAAAAAAAAAAAAAGTGCATATATAAATATTGTAT [GTGCAC_site9459],10.1 ± 0.18
11,ATATTTTATTATATAGGTACACATAATTTCATGTAA [XGTACX_site415],7.83 ± 0.52
12,ATGCACTCATTGTGCACACGCATATTACGAAAAGAA [CACACA_site2638],10.6 ± 0.18
13,CAAACCCACCAACACACACACACAAAAATGATTAAA [CACACA_site2432],8.03 ± 0.23
14,AAATAAAGAATATAAATACACACTTAAATATATATT [CACACA_site4007],7.58 ± 0.61
15,TCAACATTTAAAAATAGTACTCATAAACCTTTCGAA [XGTACX_site4111],7.42 ± 0.46
16,ACAATATGCAAAAAGTGTACACATTCATTTATATAA [XGTACX_site1061],8.34 ± 0.32
17,ATTAAAAAAAAAAGTATACACACTTCTTAATGTCAA [CACACA_site1244],7.39 ± 0.47
18,ATTACACATATAGTAGTGCAATAACTCCAAAAAAAA,11.4 ± 0.6
19,TTTAGCACAAACAAAAAAAAAATAGAAAAAAATATA [CACACA_negctrl_site1772],7.59 ± 0.61
20,TATTATTATTTTATGGTGCAAAAAAAAAAAAAAAAA,10.9 ± 0.61
21,TTTTTATAAAATTTTATGAGCTCGGAAAAAATAAAC [GTGCAC_negctrl_site637],8.49 ± 0.48
22,CATTTATATAAAAGAACACACATATAAAATATTATT [CACACA_site3601],7.66 ± 0.52
23,ATCTGTCGACAGGACAGTACACAGTAGCCAGTAACT [XGTACX_site2001],7.63 ± 0.76

row,Sequence,gcPBM binding intensity (ln)
1,TTTTTTTGTTGTTGTTGTACGATATTTTCCTTATCA [XGTACX_site2375],7.93 ± 0.54
2,TTTCATATTTTGTCCTGTTTTTTTTTTTTTTTTCTT [CACACA_negctrl_site993],7.53 ± 0.59
3,ATCAAAATGTTAAAGATACACACCTAACAAACACAA [CACACA_site955],7.96 ± 0.19
4,ACATAAATATATGACACACACACATATTATATATAT [CACACA_site3065],8.36 ± 0.52
5,AACCCTTTTGATTTTTCTTTTTTTTTTTTTTTAAAT [CACACA_negctrl_site1667],7.5 ± 0.69
6,AAGATAAAATTATGCACACATACGAATAATTTTAAA [CACACA_site1705],9.79 ± 0.39
7,TTTATGTATTTTTATGCACACATGCGTGGCTTATAT [CACACA_site4374],10.79 ± 0.064
8,ATATATTTTTAAAAAAATTAAGAATTTTACATCTCC [CACACA_negctrl_site1450],7.59 ± 0.65
9,TTTTTTTTTTTTCACGTGCACTATACATATAAGTAA,11.1 ± 0.23
10,ATATCATTTTCCTGCACACATAAATTTATATAATAT [CACACA_site1048],9.45 ± 0.38
11,TTTTTTTTTTGTAATTGTACTTTTTTAATACTTCTA [XGTACX_site4195],7.74 ± 0.82
12,GCACATATGAATATAATACACACTTGTATTATTAAT [CACACA_site1841],8.1 ± 0.52
13,AATATAAACCCAAACACACACATATATATATATATA [CACACA_site268],9.4 ± 0.37
14,AAATTATAATATAATACACACATAAAAAAAAAATCA [CACACA_site3634],7.76 ± 0.45
15,ATATGTAGAAGTAATGCACACATATGTATATATATA [CACACA_site8796],10.8 ± 0.48
16,CATATGATATGTTATACACACACGTATATATGAATT [CACACA_site3446],8.03 ± 0.21
17,GGGAATATAAGTACACGATAATATGTGATAAGGTCT [CACACA_negctrl_site1502],8.28 ± 0.86
18,TCGTGCATAAATCATACACACACACCGATATATATA [CACACA_site8767],11.3 ± 0.67
19,ATTAATATATAACGTGCACACACACCGTTACGTATG [CACACA_site8543],10.3 ± 0.35
20,TCGTAAACTTTATGCACACACATATACATATTTCAT [CACACA_site739],10.2 ± 0.53
21,CTCATAGTTGGGTGCACACAAAAAATTAAAAAAATA [CACACA_site3032],11.1 ± 0.81
22,AATATATGTTTAATTTCACACACAAATATACATTTT [CACACA_site9385],7.69 ± 0.65
